Screening data from PubChem BioAssay.
B2AR arrestin ag = ADRB2 beta-arrestin recruitment; P07550; HTLA Tango cells, beta-arrestin recruitment, luciferase luminescence, 18 h; Potency, µM (titrated, usually from 46.1 µM), actives largely listed as activators; 44,000 tested, under 10 active;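 further: potency means the concentration at half of the fitted maximal effect; 0% = DMSO and full agonism = EC100 isoproterenol or metaproterenol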
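Ligand-induced beta-arrestin recruitment to recombinant beta2-AR is measured via a tTA-driven luciferase reporter in Tango cells after 18 hr compound exposure at 37 degrees C. Concentrations span up to 46 microM.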
GALC G270D act = enhancers of human galactocerebrosidase G270D mutant activity in cells; actives 0.1% (n = 45,000); P54803; AID 1159614; Potency, µM (doses to about 57.5 µM), most hits filed as activators; 145M-Twi-hGALC-G270D cells (Twitcher mouse brain line with human GALC G270D), HMU-beta-Gal fluorescence, 48 h; further: potency means the concentration at half of the fitted maximal effect; 0% is about no effect; nearly all actives have a fitted effect of over 65% in size
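Brain-derived Twitcher mouse 145M-Twi cells stably expressing human GALC-G270D or wild-type GALC, treated live, then residual GALC activity read by fluorescence of HMU-b-Gal substrate (0.1 mM final) in citrate-phosphate buffer pH 5.2 with sodium taurocholate. Signal increase indicates enhancement.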
NTMT1 inh = NTMT1 methyltransferase inhibition | NTMT1 MTase-Glo SAH luminescence, purified enzyme | actives 2.5% (n = 59,000) | Q9BV86 | AID 1645870 | Potency, µM (highest dose often 114 µM), without a hit: at the top dose activity change, negative = inhibition, usual class: inhibitors;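 further: potency means the concentration at half of the fitted maximal effect; plate controls were DMSO vehicle for no effect and no enzyme for full effect; nearly all actives have a fitted effect of over 65% in size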
GPR32 ag = activates human resolvin D1 receptor GPR32 | O75388 | CHO-K1 GPR32 beta-arrestin PathHunter luminescence, 90 min; zero percent set by DMSO-only wells | AID 1346428 | actives 2.5% (n = 48,000) | activation, % at 76.9 µM;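 active means activation of at least 60% and not above a set upper limit, about 1 call in 100 departs from these limits; inconclusive means activation of 40% to 60%, or above that upper limit; inactive means activation under 40%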; further: 0% is about no effect
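CHO-K1 cells stably expressing ProLink-tagged GPR32 and Enzyme Activator-tagged beta-arrestin were seeded at 2,500 cells/well overnight, exposed to compounds for 90 min at 37 °C, then read by beta-Gal complementation chemiluminescence after 1 h detection reagent.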
GALK inh = inhibits human galactokinase | P51570 | recombinant GALK, Kinase-Glo ATP luminescence, 1 h | Potency, µM (highest dose often 57.5 µM), without a hit: at the highest dose activity, negative = inhibition, most hits filed as inhibitors | 44,000 tested, under 10 active | AID 1347072;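 further: plate controls were full GALK reaction for no effect and reaction lacking GALK for full effect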
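5 nM GALK; 35 uM ATP; 100 uM D-galactose; 20 mM HEPES pH 8.0, 5 mM MgCl2, 60 mM NaCl, 1 mM DTT, 0.01% BSA; 1 h RT; Kinase-Glo Plus luminescence.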
CLK4 inh-1 = confirmation of human CLK4 kinase inhibitors, SAR round 2 | shares compounds with NTMT1 inh | recombinant Clk4, Kinase-Glo ATP luminescence, 4.5 h | Potency, µM (doses to about 76.9 µM), for inactives: at the highest dose activity, negative = inhibition, hits mostly inhibitors | actives 90% (n = 90)
Target sequence (Q9HAZ1 whole entry, looked up): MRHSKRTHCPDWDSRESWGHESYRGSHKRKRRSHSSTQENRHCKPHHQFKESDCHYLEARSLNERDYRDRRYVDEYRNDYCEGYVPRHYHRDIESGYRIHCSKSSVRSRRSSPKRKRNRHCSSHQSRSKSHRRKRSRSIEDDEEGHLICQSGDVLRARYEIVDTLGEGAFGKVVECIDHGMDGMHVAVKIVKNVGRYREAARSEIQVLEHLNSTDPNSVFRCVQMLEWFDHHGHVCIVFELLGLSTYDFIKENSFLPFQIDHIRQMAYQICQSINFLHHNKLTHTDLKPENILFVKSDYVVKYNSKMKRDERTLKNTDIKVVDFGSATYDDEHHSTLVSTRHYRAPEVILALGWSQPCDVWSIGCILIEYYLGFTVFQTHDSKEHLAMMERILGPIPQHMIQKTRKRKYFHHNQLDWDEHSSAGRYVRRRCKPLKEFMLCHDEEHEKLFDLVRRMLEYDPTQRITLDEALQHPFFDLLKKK
CLK4 inh-2 = inhibitors of human CLK4 kinase, SAR round 2; shares compounds with NTMT1 inh; Reaction Biology kinase assay, 10 uM ATP; Potency, µM, hits mostly inhibitors; actives 100% (n = 65); calls by dose curve
DYRK1A inh = inhibitors of human DYRK1A kinase | shares compounds with NTMT1 inh | Reaction Biology kinase assay, 10 uM ATP | Potency, µM, usual class: inhibitors | actives 90% (n = 65) | AID 504424;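 active means compounds that showed inhibition of Dyrk1a and received a fitted potency; inactive means compounds that showed no inhibition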
CLK2 RBC = CLK2 kinase inhibition; shares compounds with NTMT1 inh; Reaction Biology kinase assay, 10 uM ATP; actives 90% (n = 65); Potency, µM, hits mostly inhibitors;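 active means compound that inhibits Clk2 kinase in the dose series, with an IC50 potency reported; inactive means no inhibition seen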
CLK3 RBC = CLK3 kinase inhibition; shares compounds with NTMT1 inh; recombinant CLK3 kinase assay, 10 uM ATP; Potency, µM, usual class: inhibitors; actives 40% (n = 65); AID 504428;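 active means compounds that inhibited Clk3 enough in the ten-dose series to give a half-maximal potency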
DYRK1B RBC = DYRK1B kinase inhibition; shares compounds with NTMT1 inh; Recombinant Dyrk1b kinase assay, 10 uM ATP; Potency, µM, most hits filed as inhibitors; actives 80% (n = 65);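 active means compounds whose dose response shows an inhibitor phenotype against the kinase Dyrk1b; inactive means compounds showing no inhibitor phenotype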
CLK1 inh = inhibitors of human CLK1 kinase; shares compounds with NTMT1 inh; recombinant Clk1 kinase assay, 10 uM ATP; Potency, µM, usual class: inhibitors; actives 90% (n = 65); AID 504430;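 active means compounds that block the splicing kinase Clk1 enough to give a fitted half-inhibition concentration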
NNMT counter = counter-screen for NTMT1 inhibitors: human NNMT inhibition | Potency, µM (top dose mostly 57.1 µM), inactives show top-dose activity, negative = inhibition, most hits filed as inhibitors | NNMT MTase-Glo luminescence, SAH detection | actives 10% (n = 120) | shares compounds with NTMT1 inh
Active calls of the source: *; i = inactive; ? = inconclusive; nt = no result given; ! = not confirmed by another sample; [ ] = dose if it differs, or a comment. A selection: hits, their analogues and other compounds. The true share with any hit is near 3.6%. Unless noted, the call rests on the fitted dose curve; in most records, active means well fitted curve in the direction sought with a large enough effect; inconclusive means small, poorly fitted or top-dose-only effect, or another doubt; inactive means no such curve, though single readings can be large; an effect the other way counts as inactive or inconclusive.

SMILES | B2AR arrestin ag | GALC G270D act | NTMT1 inh | GPR32 ag | GALK inh | others
CC1(C)CCCC2(C)C1C(=O)C=C(C(=O)O)C2(O)C(=O)O (stereo not given) | nt | nt | -13%[57.5 µM] | nt | nt
Cc1cccc(NC(=O)c2ccc(-c3ccccc3)s2)c1 | i | i | -11% | -9 | -1%
Cc1ccc(NS(=O)(=O)c2ccc3c(c2)[C@H]2C=CC[C@H]2[C@@H](c2ccc(F)cc2)N3)cc1C | i | i | 16% | -19 | 3%
O=C(Nc1cccc(C(=O)O)c1)Nc1nnc(-c2ccncc2)s1 | nt | nt | 11% | nt | nt
Cc1ccc(Cn2cc(C(=O)c3ccc(C)cc3)c(=O)c3ccc(C)nc32)cc1 | ? | i | ? | 0 | 0%
COc1cc(N2CCC(O)CC2)ccc1Nc1nc(Nc2ccccc2S(=O)(=O)C(C)C)c2[nH]cnc2n1 | nt | nt | 1%[57.5 µM] | nt | nt | NNMT counter=?
CCCNc1ncnc2ccc(-c3ccc4c(c3)OCO4)cc12 | nt | nt | nt | nt | nt | CLK4 inh-1=0.041µM*
OCCN1CCN(CCCN2c3ccccc3Sc3ccc(Cl)cc32)CC1 | nt | i | ? | -28 | nt
COc1cc2c(cc1OC)CN(CCc1ccc(NC(=O)c3cccc4c(=O)c5cccc(OC)c5[nH]c34)cc1)CC2 | nt | nt | 28µM*! | nt | nt | NNMT counter=4µM*
